Measured values: PubChem BioAssay (Tox21)
Where “and” joins values, the source holds several entries; their conditions need not be identical. Equal values may be shown once. Inconclusive results are not listed. Entries that show only a call come without a potency. Where a structure was tested more than once in an assay, its records may differ in their call. Calls of active or inactive are those of the source. Unless noted, the call rests on the fitted dose curve.

How the values were obtained:
[1] = Nuclear factor erythroid 2-related factor 2/antioxidant responsive element (Nrf2/ARE) small molecule agonists: qHTS cell viability counter screen in human keratinocytes (AID 1919968; active means well fitted cell-killing curve with a large enough effect in the repeat runs; further: nearly all actives have a fitted effect of over 55% in size; further: potency means the concentration at half of the fitted maximal effect)
Method in brief: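 Seed 1,500 KeratinoSens cells per well, then incubate 5 h at 37 C/5% CO2. Add compounds in DMSO and incubate 23 h. Add CellTiter-Fluor, wait 1 h and read fluorescence.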

[2] = Nuclear factor erythroid 2-related factor 2/antioxidant responsive element (Nrf2/ARE) small molecule agonists: luciferase reporter gene qHTS assay in human keratinocytes (AID 1919969); further: nearly all actives have a fitted effect of over 35% in size; further: potency means the concentration at half of the fitted maximal effect
[3] = target: Gonadotropin-releasing hormone receptor (Homo sapiens) (UniProt P30968); experiment: Human gonadotropin-releasing hormone receptor (GnRHR) small molecule agonists, calcium flux assay in GnRHR-HEK293 cells (AID 1920063); further: nearly all actives have a fitted effect of over 35% in size
Sequence of Gonadotropin-releasing hormone receptor (Homo sapiens) (P30968 whole entry, looked up): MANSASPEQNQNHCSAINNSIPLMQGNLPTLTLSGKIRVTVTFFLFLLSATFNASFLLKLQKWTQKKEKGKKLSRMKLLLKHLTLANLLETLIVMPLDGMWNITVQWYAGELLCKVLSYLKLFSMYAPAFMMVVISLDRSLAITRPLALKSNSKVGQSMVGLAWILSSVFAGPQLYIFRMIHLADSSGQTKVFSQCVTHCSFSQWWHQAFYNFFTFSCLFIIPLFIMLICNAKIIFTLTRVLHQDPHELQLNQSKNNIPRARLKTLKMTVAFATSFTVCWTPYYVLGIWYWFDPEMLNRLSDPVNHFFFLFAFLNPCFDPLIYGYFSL
Method in brief: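 Cells: HEK293 stably expressing human GnRHR. Steps: overnight (18 h) culture, 1 h calcium dye loading at 37 C, compound addition, kinetic fluorescence read at 480/540 nm. Each compound tested at 15 concentrations in triplicate.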

[4] = p53 small molecule agonists, cell-based qHTS assay with human liver microsomes: qHTS cell viability counter screen (AID 1963579); further: nearly all actives have a fitted effect of over 45% in size
Method in brief: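 In this multiplexed counter screen, the reporter plates were subsequently treated with CellTiter-Glo so that cell viability, reflected by luminescence, could be recorded for p53RE-bla cells dosed 16 h with compounds under microsomal activation (HLM and NADPH).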

[5] = p53 small molecule agonists, cell-based qHTS assay with rat liver microsomes: qHTS cell viability counter screen (AID 1963580); further: nearly all actives have a fitted effect of over 45% in size; further: potency means the concentration at half of the fitted maximal effect
Method in brief: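 HCT-116 p53RE-bla, 4,000 cells/well, 5 h pre-incubation; cpd + rat liver microsomes 0.5 mg/mL + NADPH 0.5 mg/mL (final); 16 h, 37 C; CellTiter-Glo, 30 min RT; luminescence.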

[6] = p53 small molecule agonists, cell-based qHTS assay: qHTS cell viability counter screen (AID 1963581); further: nearly all actives have a fitted effect of over 45% in size
Method in brief: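 Cells: HCT-116 with p53 response element-driven beta-lactamase. Treatment: 16 h, 37 C, compounds in DMSO. Read: CellTiter-Glo luminescence after 30 min RT.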

[7] = p53 small molecule agonists, cell-based qHTS assay (AID 1963582; active means well fitted activation curve with a large enough effect in the signal ratio in the repeat runs, not every such curve was filed as active; the % refers to the signal ratio)
Method in brief: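 Quantitative HTS in p53RE-bla cells: after a 5 h settling period, compounds delivered in DMSO were left on cells for 16 h at 37 C, and reporter induction was measured as fluorescence following 2 h substrate loading.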

[8] = target: 5-hydroxytryptamine receptor 2A (Homo sapiens) (UniProt P28223); experiment: 5-hydroxytryptamine receptor 2A (HTR2A) small molecule antagonists, cell-based qHTS assay (AID 1963586); further: nearly all actives have a fitted effect of over 45% in size; further: potency means the concentration at half of the fitted maximal effect
Sequence of 5-hydroxytryptamine receptor 2A (Homo sapiens) (P28223 whole entry, looked up): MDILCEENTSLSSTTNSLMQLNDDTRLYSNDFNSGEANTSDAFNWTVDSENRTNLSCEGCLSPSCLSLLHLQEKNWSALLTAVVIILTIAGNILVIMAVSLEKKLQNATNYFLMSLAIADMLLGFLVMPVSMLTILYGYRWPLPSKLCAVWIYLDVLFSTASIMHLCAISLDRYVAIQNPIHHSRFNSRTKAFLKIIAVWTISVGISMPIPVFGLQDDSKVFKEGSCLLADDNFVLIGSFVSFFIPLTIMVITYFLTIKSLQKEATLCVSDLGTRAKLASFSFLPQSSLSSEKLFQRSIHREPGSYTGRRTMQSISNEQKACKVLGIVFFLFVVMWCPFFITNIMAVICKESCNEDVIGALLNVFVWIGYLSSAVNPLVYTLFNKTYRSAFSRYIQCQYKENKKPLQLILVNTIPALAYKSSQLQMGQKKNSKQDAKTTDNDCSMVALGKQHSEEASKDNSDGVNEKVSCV
Method in brief: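 Antagonist-mode intracellular calcium assay: DOI (4 nM) added after 5 min compound pre-incubation at room temperature to dye-loaded HTR2A-CHO cells. Fluorescence followed for 3 min, sampled every second.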

[9] = target: 5-hydroxytryptamine receptor 2A (Homo sapiens) (UniProt P28223); experiment: 5-hydroxytryptamine receptor 2A (HTR2A) small molecule agonists, cell-based qHTS assay (AID 1963587); further: nearly all actives have a fitted effect of over 30% in size
Method in brief: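 Kinetic calcium-flux fluorescence (2 min, 1 sec intervals) after compound addition in agonist mode. HTR2A-CHO cells were cultured 18 h, then dye-loaded 1 h at 37 C.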

[10] = target: Muscarinic acetylcholine receptor M1 (Homo sapiens) (UniProt P11229); experiment: Cholinergic receptor muscarinic 1 (CHRM1) small molecule agonists, cell-based qHTS assay (AID 1963589); further: nearly all actives have a fitted effect of over 35% in size
Sequence of Muscarinic acetylcholine receptor M1 (Homo sapiens) (P11229 whole entry, looked up): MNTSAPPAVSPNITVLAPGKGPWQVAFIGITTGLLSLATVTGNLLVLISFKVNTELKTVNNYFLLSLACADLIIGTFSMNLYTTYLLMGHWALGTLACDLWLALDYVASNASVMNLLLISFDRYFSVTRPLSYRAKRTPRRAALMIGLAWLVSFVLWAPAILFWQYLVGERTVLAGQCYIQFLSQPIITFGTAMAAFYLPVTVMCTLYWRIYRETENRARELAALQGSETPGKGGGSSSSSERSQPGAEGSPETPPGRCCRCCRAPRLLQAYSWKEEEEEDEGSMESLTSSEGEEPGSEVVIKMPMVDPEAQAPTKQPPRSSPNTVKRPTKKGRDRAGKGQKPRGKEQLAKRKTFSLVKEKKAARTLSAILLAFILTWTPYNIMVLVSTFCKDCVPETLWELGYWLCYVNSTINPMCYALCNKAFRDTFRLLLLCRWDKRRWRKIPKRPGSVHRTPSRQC
Method in brief: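 Agonist-mode qHTS in CHO cells stably carrying human muscarinic M1. Intracellular calcium is tracked by fluorescence every second after compound transfer; each compound runs at 15 concentrations in three independent runs.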

[11] = cAMP Responsive Elements (CRE) small molecule agonists, cell-based qHTS assay (AID 1963590)
Method in brief: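 Agonist mode qHTS in CRE-bla HEK 293T cells: compounds dosed from DMSO for 3 h at 37 C/5% CO2, followed by LiveBLAzer B/G FRET substrate for 2 h at room temperature.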

[12] = cAMP Responsive Elements (CRE) small molecule antagonists, cell-based qHTS assay (AID 1963591; active means well fitted inhibition curve with a large enough effect in the signal ratio in the repeat runs, not every such curve was filed as active; the % refers to the signal ratio)
Method in brief: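 Antagonist mode: test compounds are co-incubated with the adenylyl cyclase activator NKH477 (0.25 uM final) on CRE-bla HEK293T cells for 3 h at 37 °C, followed by LiveBLAzer substrate loading.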

[13] = target: Beta-2 adrenergic receptor (Homo sapiens) (UniProt P07550); experiment: Adrenergic beta2 receptor (ADRB2) small molecule antagonists, cell-based qHTS assay (AID 1963592); further: series mostly up to about 92 µM; nearly all actives have a fitted effect of over 50% in size
Sequence of Beta-2 adrenergic receptor (Homo sapiens) (P07550 whole entry, looked up): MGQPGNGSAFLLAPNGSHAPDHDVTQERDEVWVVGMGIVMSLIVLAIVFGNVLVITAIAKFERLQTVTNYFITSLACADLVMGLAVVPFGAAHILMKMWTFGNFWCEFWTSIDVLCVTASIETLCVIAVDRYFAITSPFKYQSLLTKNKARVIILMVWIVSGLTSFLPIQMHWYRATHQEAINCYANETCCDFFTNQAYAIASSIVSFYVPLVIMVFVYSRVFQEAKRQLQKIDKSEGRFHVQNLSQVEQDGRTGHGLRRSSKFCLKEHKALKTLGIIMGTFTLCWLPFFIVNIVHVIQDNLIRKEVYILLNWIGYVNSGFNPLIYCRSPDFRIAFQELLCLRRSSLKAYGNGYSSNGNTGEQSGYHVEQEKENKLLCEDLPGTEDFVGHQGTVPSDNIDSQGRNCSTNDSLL
Method in brief: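 Cells (CHO, stable ADRB2 overexpression) incubated 18-20hr at 37C; compounds added from DMSO; agonist mix (1nM isoproterenol, 100uM IBMX, 25uM Ro-20-1724) added; 0.5hr RT; d2-cAMP and anti-cAMP-cryptate added; 1hr RT; 665/615 nm read.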

[14] = target: Beta-2 adrenergic receptor (Homo sapiens) (UniProt P07550); experiment: Adrenergic beta2 receptor (ADRB2) small molecule agonists, cell-based qHTS assay (AID 1963593);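 further: CHO cells stably overexpressing human ADRB2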
Method in brief: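 CHO cells stably over-expressing ADRB2 were plated overnight at 37C, then dosed with compounds plus a stimulation mix containing 100uM IBMX and 25uM Ro-20-1724 for 0.5hr at room temperature. cAMP was measured by HTRF competition, 1hr.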

[15] = target: D(2) dopamine receptor (Homo sapiens) (UniProt P14416); experiment: Dopamine D2 receptor (DRD2) small molecule agonists, cell-based qHTS assay (AID 1963594); further: nearly all actives have a fitted effect of over 35% in size
Sequence of D(2) dopamine receptor (Homo sapiens) (P14416 whole entry, looked up): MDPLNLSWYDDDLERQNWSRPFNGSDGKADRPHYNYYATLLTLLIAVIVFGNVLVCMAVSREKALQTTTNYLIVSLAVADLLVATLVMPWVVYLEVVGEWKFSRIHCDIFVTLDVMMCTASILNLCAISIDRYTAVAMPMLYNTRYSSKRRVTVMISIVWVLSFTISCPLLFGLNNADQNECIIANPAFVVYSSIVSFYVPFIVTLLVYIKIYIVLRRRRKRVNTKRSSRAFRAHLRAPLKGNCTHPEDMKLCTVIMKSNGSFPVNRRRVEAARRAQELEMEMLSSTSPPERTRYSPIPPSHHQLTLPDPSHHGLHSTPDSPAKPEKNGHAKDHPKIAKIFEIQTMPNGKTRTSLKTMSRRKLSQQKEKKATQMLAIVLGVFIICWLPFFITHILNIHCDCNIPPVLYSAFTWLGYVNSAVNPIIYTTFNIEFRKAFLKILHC
Method in brief: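 cAMP accumulation in DRD2-HEK293 cells measured by HTRF after 1 h detection; compounds added 10 min before NKH477 (200nM […]) forskolin-analogue stimulation, 30 min at room temperature, with Ro20-1724 present at 0.1 mM final.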

[16] = target: D(2) dopamine receptor (Homo sapiens) (UniProt P14416); experiment: Dopamine D2 receptor (DRD2) small molecule antagonists, cell-based qHTS assay (AID 1963595; active means well fitted inhibition curve with a large enough effect in the signal ratio in the repeat runs, with a control signal flat; the % refers to the signal ratio)
Method in brief: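 Antagonism was scored as restored cAMP in HEK293-DRD2 cells. These cells were stimulated with 200 nM NKH477 and 12 nM quinpirole for 30 min at room temperature, in the presence of 0.1 mM Ro20-1724.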

[17] = G protein-coupled receptor (GPCR) small molecule agonists, calcium flux assay: HEK293 wild type cell line counter screen (AID 1920065)
Method in brief: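 Counter-screen of the Tox21 10K library for non-specific calcium release: dye-loaded cells received compounds in DMSO and were monitored by kinetic fluorescence (480/540 nm, 3 min). Fifteen concentrations, run in triplicate.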

[18] = p53 small molecule agonists, cell-based qHTS assay with human liver microsomes (AID 1963577);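 further: p53 response element beta-lactamase reporter cells with liver microsomes plus NADPH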
Method in brief: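 16 h, 37 C exposure of p53RE-bla cells to compounds with human liver microsomes and NADPH (0.5 mg/mL final each); detection via LiveBLAzer mixture, 2 h dark at room temperature.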

[19] = p53 small molecule agonists, cell-based qHTS assay with rat liver microsomes (AID 1963578)
Method in brief: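 With rat liver microsomes and NADPH present (0.5 mg/mL final each), p53RE-bla cells are treated with compound for 16 h at 37 C. LiveBLAzer detection mixture is then applied for 2 h at room temperature in the dark.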

[20] = target: Muscarinic acetylcholine receptor M1 (Homo sapiens) (UniProt P11229); experiment: Cholinergic receptor muscarinic 1 (CHRM1) small molecule antagonists, cell-based qHTS assay (AID 1963588); further: nearly all actives have a fitted effect of over 40% in size
Method in brief: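 CHRM1-CHO calcium-flux assay, antagonist mode. Cells were seeded 18 h, dye-loaded 1 h at 37 C and given compound for 5 min at RT, then acetylcholine was added at 50nM. FDSS fluorescence was read 3 min; 15 concentrations, three runs.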

| Compound | Potency [1] | Potency [2] | Potency [3] | Potency [4] | Potency [5] | Potency [6] | Potency [7] | Potency [8] | Potency [9] | Potency [10] | Potency [11] | Potency [12] | Potency [13] | Potency [14] | Potency [15] | Potency [16] | Potency [17] | Potency [18] | Potency [19] | Potency [20] |
| --- | --- | --- | --- | --- | --- | --- | --- | --- | --- | --- | --- | --- | --- | --- | --- | --- | --- | --- | --- | --- |
| COP(=O)(OC)C(O)C(Cl)(Cl)Cl (centres undefined) | inactive | 43.7 µM (active) and 61.1 µM (active) and inactive | inactive | inactive | inactive | inactive | inactive | inactive and 8.39 µM (active) | inactive | inactive | inactive | inactive | inactive | inactive | inactive | inactive |  |  |  |  |
| Oc1ccc(Cl)cc1Cl | inactive | inactive | inactive | inactive | inactive | inactive | inactive | inactive | inactive | inactive | inactive |  | inactive | inactive | inactive | inactive | inactive | inactive | inactive | inactive |
| CNC(=O)O/N=C/C(C)(C)S(C)(=O)=O | inactive | inactive | inactive | inactive | inactive | inactive | inactive |  | inactive | inactive | inactive | inactive | inactive | inactive |  | inactive |  |  |  | inactive |
| Cc1cc(C)cc(C)c1 | inactive | inactive | inactive | inactive | inactive | inactive |  | inactive | inactive | inactive | inactive |  | inactive |  | inactive | inactive |  |  |  | inactive |
| [O-][Cl+2]([O-])O | inactive | inactive | inactive | inactive | inactive |  | inactive | inactive |  | inactive | inactive | inactive | inactive | inactive | inactive | inactive |  |  | inactive | inactive |
| CCCCCCCCCc1ccc(O)cc1 | 27.6 µM (active) | inactive | inactive | inactive | inactive and 40.8 µM (active) | inactive | inactive |  |  |  | inactive | inactive | inactive |  | inactive |  | inactive | inactive | inactive |  |
| COCCC#N | inactive | inactive | inactive | inactive | inactive | inactive | inactive | inactive | inactive | inactive | inactive | inactive |  | inactive | inactive | inactive | inactive | inactive | inactive | inactive |
| [N-]=[N+]=[N-] | inactive | inactive | inactive | inactive | inactive | inactive | inactive | inactive | inactive |  | inactive | inactive | inactive | inactive | inactive | inactive |  |  |  | inactive |
